PNC assembly inh – perinucleolar compartment assembly inhibition. PC3M PTB-GFP, PNC prevalence imaging, 16 h; hits give low values. activity change (PNC), negative = inhibition, % at 10 µM. actives 3.1% (n = 140,000). AID 2417;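 active = readout at or below -70, meaning at least 70% loss of cells showing the perinucleolar compartment, a nuclear body marking cancer cells; inconclusive = readout between -30 and a set limit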;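 note: plate controls were DMSO wells for no effect and camptothecin positive control wells for full effect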
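Read-out is percentage of cells bearing a perinucleolar compartment, from automated 20x imaging of fixed, Hoechst-stained PC3M PTB-GFP cells. Cells were seeded 4 h, then exposed 16 h to compound (23 nl of library stock) in duplicate plates.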
HPGD inh – inhibitors of human 15-hydroxyprostaglandin dehydrogenase (HPGD). P15428. purified HPGD, NADH fluorescence kinetic, PGE2 substrate. Potency, µM, for inactives: at the top dose activity change, negative = inhibition, actives largely listed as inhibitors. actives 4.3% (n = 150,000). AID 894; note: potency is the fitted concentration of half-maximal effect
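20 nM HPGD preincubated 15 min at room temperature with compound in 50 mM Tris-HCl pH 8, 0.01% Tween 20. Started with 1 mM NAD+ and 30 uM prostaglandin E2; NADH fluorescence (360/450 nm) read 5 times over 30-s intervals, last minus first.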
ALDH1A1 block – blocks purified human ALDH1A1 activity; Potency, µM (series often up to 75.3 µM), inactives show top-dose activity, negative = inhibition, actives largely listed as inhibitors; P00352; Purified ALDH1A1, NADH fluorescence, propionaldehyde substrate; AID 1030; actives 7.3% (n = 220,000);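 note: potency is the fitted concentration of half-maximal effect; plate controls were no enzyme wells and a reference inhibitor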
Target sequence (P00352 whole entry, looked up): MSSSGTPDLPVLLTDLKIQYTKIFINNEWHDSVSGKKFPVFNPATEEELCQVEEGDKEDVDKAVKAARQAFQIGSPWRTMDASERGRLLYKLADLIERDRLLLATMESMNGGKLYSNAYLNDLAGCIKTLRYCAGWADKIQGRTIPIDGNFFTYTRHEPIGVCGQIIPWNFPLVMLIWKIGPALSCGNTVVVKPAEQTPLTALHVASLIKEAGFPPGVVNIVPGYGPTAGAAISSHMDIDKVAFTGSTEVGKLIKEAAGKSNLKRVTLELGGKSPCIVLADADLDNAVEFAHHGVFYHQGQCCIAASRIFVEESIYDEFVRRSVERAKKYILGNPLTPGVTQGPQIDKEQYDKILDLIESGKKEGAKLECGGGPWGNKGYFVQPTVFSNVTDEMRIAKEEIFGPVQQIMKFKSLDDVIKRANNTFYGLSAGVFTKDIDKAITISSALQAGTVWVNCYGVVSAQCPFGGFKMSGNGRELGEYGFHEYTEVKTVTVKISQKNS
Active calls of the source: *; ? = inconclusive; . = no result shown; ! = repeats disagree; [ ] = another dose, or the depositor's remark. The list is not random: actives were taken first. Their share in the collection is about 11%. Unless noted, calls come from the whole dose curve; as a rule, active = well fitted inhibition curve with a large enough effect (not every such curve was filed as active); inconclusive = small, poorly fitted or top-dose-only effect, or another doubt; inactive = no such curve, though single readings can be large or run the other way. Unless noted, % is set by controls: 0 for no effect and ±100 for the full control effect.

SMILES	PNC assembly inh	HPGD inh	ALDH1A1 block
Cc1cc(/C=C2\C(=O)NC(=O)N(c3cccc(Br)c3)C2=O)c(C)n1C	19	-9%	-4%
COc1cc2c(cc1OC)C(C(=O)NCCC(C)C)C1CCCCN1C2=O (centres undefined)	-119*	-28%	?
CC(C)[C@@H]1CN[C@H](C(=O)O)[C@@H]1CC(=O)O	.	-6%	0%
COc1ccc(NC(=S)NCCN2CCOCC2)cc1	.	.	1.3µM*
Cc1cccc2c1=NC(=O)/C(=C/c1c(O)[nH]c(=O)[nH]c1=O)C=2	-29	?	0.5µM*
C=CCN1C(=O)/C(=C/c2cccs2)C(=O)NC1=S	?	3.2µM*	8.9µM*
CCc1ccc(N2C(=O)NC(=O)/C(=C/c3cccn3CCOc3ccc(C(C)CC)cc3)C2=O)cc1 (centres undefined)	-17	-14%	5%
COc1ccc(CC(=O)NC(=S)NNC(=O)COc2c(C)cccc2C)cc1	47	-16%	?
O=C(O)Cc1cccnc1C(=O)O	.	-3%	13%
C=CC(C)=O	.	-3%	20µM*
CCN1C(=O)C(=C/C=C/c2ccco2)C(=O)N(CC)C1=S	-1	11µM*	1.3µM*
O=C1NC(=O)C(=Cc2ccc(N3CCN(C(=O)c4ccccc4)CC3)c([N+](=O)[O-])c2)C(=O)N1	.	.	11µM*
CCOC(=O)c1c(/N=C/C2C(=O)NC(=O)NC2=O)sc2c1CCC2	.	.	-6%
O=c1c(O)c(-c2ccc(O)c(O)c2)oc2c(O)c(O)cc(O)c12	.	18µM*	35µM*
O=C(O)[C@@H]1[C@H](C(=O)O)[C@]2(Cl)C(Cl)=C(Cl)[C@@]1(Cl)C2(Cl)Cl	.	-21%	3.2µM*
O=C1NC(=O)N(Cc2ccc(F)cc2)C(=O)/C1=C\c1ccc(N2CCCC2)cc1	.	.	0.25µM*
Cc1cc(Cl)ccc1N=Cc1c(O)n(C)c(=O)n(C)c1=O	-19	?	?
Oc1ccc(/C=N/NP(=S)(c2ccccc2)c2ccccc2)c(O)c1O	38	22µM*	11µM*
COc1cc(CN2C(=O)NC(=O)C3(Cc4cc(C)ccc4N(C)C3)C2=O)cc(OC)c1 (centres undefined)	?	-18%	?
O=C1NO[C@H]2[C@@H]1CN[C@@H]2C(=O)O	.	-17%	-13%
N#CSCSC#N	.	6.3µM*	0.11µM*
O=C(Nc1ccccc1)N1CC[C@@]2(CCCNC2)C1	.	-2%	-3%
CC(C)NCC(O)COc1cccc2[nH]ccc12 (centres undefined)	.	-11%	2%
O=C(CN1CCCCC1)NCC(=O)Nc1ccc(Br)cc1C(=O)c1ccccc1	52	28µM*	10%
CSCC[C@H](NC(=O)[C@H](Cc1ccccc1)NC(=O)CNC(=O)CNC(=O)[C@@H](N)Cc1ccc(O)cc1)C(=O)O	.	.	-1%
SMILES	PNC assembly inh	HPGD inh	ALDH1A1 block
COC(=O)c1ccc(N2CCN(C)CC2)c([N+](=O)[O-])c1	.	.	-5%
O=C1NC(=O)N(c2ccc(F)cc2)C(=O)/C1=C/c1ccc(N2CCOCC2)cc1	.	.	4µM*
CN[C@@H]1C[C@H](c2ccc(Cl)c(Cl)c2)c2ccccc21	.	-9%	0%
CCC(C)C(=O)c1c(O)c(C)c2oc3c(C)c(O)c(C(=O)C(C)CC)c(O)c3c2c1O (centres undefined)	.	-6%	0%
c1cc(CN2CCC3(CCNCC3)CC2)ccn1	.	?	5%
COc1ccc(C=C2C(=O)N(C)C(=O)N(C)C2=O)cc1CSc1ccccn1	-13	25µM*	3.2µM*
CCCCCCC(C)OC(=O)COc1ccc(Cl)cc1Cl (centres undefined)	.	-19%	-4%
CN(C)C1C(=O)C(C(N)=O)C(=O)C2(O)C(=O)C3C(=O)c4c(O)cccc4C(C)(O)C3C(O)C12 (centres undefined)	.	?	-10%
O=c1[nH]c(=S)[nH]c(O)c1N=Nc1ccc(SC(F)F)cc1	.	.	20µM*
O=[N+]([O-])c1cc([N+](=O)[O-])c2ccccc2c1	.	-10%	-6%
COc1ccc(N2C(=O)NC(=O)/C(=C/c3ccc(N4CCOCC4)cc3)C2=O)cc1	.	.	10µM*
O=C(c1csnn1)N1CCC[C@@]2(CCN(Cc3ccncc3)C2)C1	.	4%	?
C[C@@H]1OC=C2[C@@H](O)[C@H]3O[C@H]3C(=O)[C@@]23[C@H]1[C@H]1C2=C([C@@H](O)[C@H]4O[C@@H]4C2=O)[C@@H]3O[C@@H]1C	.	.	12%[13.5 µM]
COc1cccc(N2C(=O)NC(=O)C3(Cc4cc(C)ccc4N(C)C3)C2=O)c1 (centres undefined)	?	-22%	20µM*
Cc1ccc(OP(=O)(Oc2ccc(C)cc2)N2C=Cc3ccccc3[C@H]2C#N)cc1	.	-6%	-11%[13.5 µM]
CC(=O)Nc1c2sscc-2n(C)c1=O	.	-11%	2%
NC(=O)CI	.	?	28µM*
O=C1NC(=O)N(Cc2ccco2)C(=O)/C1=C/c1ccc(-c2cccc([N+](=O)[O-])c2)o1	19	5µM*	7.1µM*
Cc1ccccc1-c1cncnc1NCCc1cnc[nH]1	.	-3%	0%
CCCc1nc2ccc(Br)cc2c(=O)n1-c1ccc([N+](=O)[O-])c(C(F)(F)F)c1	-96*	.	-7%
CCCOc1ccc(N2C(=O)CC(N3CCC(O)(c4cccc(C(F)(F)F)c4)CC3)C2=O)cc1 (centres undefined)	-28	-8%	?
CN1C(=O)C(=Cc2ccccc2OCc2ccc(C(=O)O)cc2)C(=O)N(C)C1=O	.	.	6%
COC(=O)[C@]1(C)CC[C@@]2(C)CC[C@@]3(C)C4=CCc5c(cc(O)c(O)c5C)[C@]4(C)CC[C@@]3(C)C2C1 (some centres undefined)	.	28µM*	5%
CC(=O)c1cn(Cc2ccccc2C#N)c2ccccc12	.	.	25µM*
COc1ccc(CC2NCC(O)C2OC(C)=O)cc1 (centres undefined)	.	-8%	-1%
SMILES	PNC assembly inh	HPGD inh	ALDH1A1 block
CC(C)CN1CC2(CCN(C(=O)c3ccncc3)CC2)C1	.	-1%	6%
Cc1nn(C2CCOC(C)(C)C2)c2c1C(c1ccc(OC(C)C)cc1)SCC(=O)N2 (centres undefined)	-7	-10%	?
COc1ccc(OCC#CCN2CCCCCC2)cc1	.	.	22µM*
COCCCOc1ccnc(CS(=O)c2nc3ccccc3[nH]2)c1C (centres undefined)	.	?	6µM*
CCC(C)N1CCN(C(=O)Cc2ccccc2)CC1 (centres undefined)	15	3%	-7%
COP(=O)(OC)[C@@H](O)C(Cl)(Cl)Cl	.	-10%	7%[20.9 µM]
CN(C(=O)Cc1ccccc1)[C@H](CN1CCCC1)c1ccccc1	.	-7%	0%
CCOC(=O)CC(SP(=S)(OC)OC)C(=O)OCC (centres undefined)	.	-10%	?
CC(=O)NC(Cc1ccc(N(CCCl)CCCl)cc1)C(=O)NCC(=O)NCC(=O)O (centres undefined)	.	.	2%
O=C1C=Cc2ccccc2C1=O	?	7.9µM*	14µM*

Bioassay records (PubChem)
